Changes are numbered by the printed parent chain.
What was measured:
Assay in all cases: HT-SELEX; high values mean tight binding
Details in all cases: protein: recombinant; vector His6-GST; dsDNA, one strand shown
[1] = target: T1, SALL4 ZFC4 WT (HT-SELEX) (Mus musculus, UniProt Q8BX22 870-940)
T1 sequence: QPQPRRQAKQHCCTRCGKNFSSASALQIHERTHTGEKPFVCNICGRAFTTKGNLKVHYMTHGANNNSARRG
Procedure, shortened: (§1)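 DNA from a random library (1.5 µg in the first cycle, 200 ng afterwards) was incubated with purified recombinant mouse SALL4 zinc finger cluster 4, residues 870–940 (1 µg), for 10 min at room temperature in 100 µl buffer: 10 mM Tris–HCl pH 7.5, 50 mM NaCl, poly(dI-dC), DTT. Bound complexes were pulled down on Ni2+ beads, washed and PCR-amplified, and the selection was repeated for up to 6 cycles in triplicate. MiSeq reads were scanned for 6-mers, and binding signal is each canonical k-mer's read fraction as fold change over the initial random library.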

[2] = target: T2, SALL4 ZFC4 R900W (HT-SELEX) (Mus musculus, UniProt Q8BX22 870-940, R900W)
T2 sequence: T1 sequence with R31W
Procedure, shortened: as §1

[3] = target: T3, SALL4 ZFC4 G921D (HT-SELEX) (Mus musculus, UniProt Q8BX22 870-940, G921D)
T3 sequence: T1 sequence with G52D
Procedure, shortened: as §1

Sequence: GATGAC
- binding signal [1]: 0.865 ± 0.0236 fold-change vs cycle 0
- binding signal [2]: 0.962 ± 0.0544 fold-change vs cycle 0
- binding signal [3]: 1.01 ± 0.0406 fold-change vs cycle 0

Sequence: ATATCC
- binding signal [1]: 1.52 ± 0.0519 fold-change vs cycle 0
- binding signal [2]: 1.43 ± 0.0827 fold-change vs cycle 0
- binding signal [3]: 1.37 ± 0.0764 fold-change vs cycle 0

Sequence: CCTACA
- binding signal [1]: 0.76 ± 0.0346 fold-change vs cycle 0
- binding signal [2]: 0.876 ± 0.0282 fold-change vs cycle 0
- binding signal [3]: 0.919 ± 0.0351 fold-change vs cycle 0

Sequence: AACAGA
- binding signal [1]: 1.28 ± 0.057 fold-change vs cycle 0
- binding signal [2]: 1.41 ± 0.0434 fold-change vs cycle 0
- binding signal [3]: 1.35 ± 0.0868 fold-change vs cycle 0

Sequence: AACTTC
- binding signal [1]: 1.37 ± 0.0514 fold-change vs cycle 0
- binding signal [2]: 1.52 ± 0.0544 fold-change vs cycle 0
- binding signal [3]: 1.4 ± 0.0625 fold-change vs cycle 0

Sequence: ATAATA
- binding signal [1]: 4.87 ± 0.591 fold-change vs cycle 0
- binding signal [2]: 2.66 ± 0.215 fold-change vs cycle 0
- binding signal [3]: 2.24 ± 0.293 fold-change vs cycle 0

Sequence: CTGCAA
- binding signal [1]: 0.58 ± 0.0126 fold-change vs cycle 0
- binding signal [2]: 0.651 ± 0.015 fold-change vs cycle 0
- binding signal [3]: 0.729 ± 0.0483 fold-change vs cycle 0

Sequence: CCGTAC
- binding signal [1]: 0.377 ± 0.0221 fold-change vs cycle 0
- binding signal [2]: 0.458 ± 0.015 fold-change vs cycle 0
- binding signal [3]: 0.544 ± 0.0408 fold-change vs cycle 0

Sequence: CACCAG
- binding signal [1]: 0.43 ± 0.0196 fold-change vs cycle 0
- binding signal [2]: 0.526 ± 0.014 fold-change vs cycle 0
- binding signal [3]: 0.606 ± 0.0242 fold-change vs cycle 0

Sequence: TCCTAA
- binding signal [1]: 1.43 ± 0.0908 fold-change vs cycle 0
- binding signal [2]: 1.56 ± 0.119 fold-change vs cycle 0
- binding signal [3]: 1.46 ± 0.14 fold-change vs cycle 0

Sequence: GATTGC
- binding signal [1]: 0.641 ± 0.0324 fold-change vs cycle 0
- binding signal [2]: 0.711 ± 0.00883 fold-change vs cycle 0
- binding signal [3]: 0.817 ± 0.0343 fold-change vs cycle 0

Sequence: ACTCTC
- binding signal [1]: 0.904 ± 0.0319 fold-change vs cycle 0
- binding signal [2]: 1.05 ± 0.0292 fold-change vs cycle 0
- binding signal [3]: 1.07 ± 0.0307 fold-change vs cycle 0

Sequence: ACGCTA
- binding signal [1]: 0.566 ± 0.0296 fold-change vs cycle 0
- binding signal [2]: 0.638 ± 0.0194 fold-change vs cycle 0
- binding signal [3]: 0.754 ± 0.0468 fold-change vs cycle 0

Sequence: AAACGT
- binding signal [1]: 1.02 ± 0.0198 fold-change vs cycle 0
- binding signal [2]: 1.17 ± 0.0143 fold-change vs cycle 0
- binding signal [3]: 1.14 ± 0.0434 fold-change vs cycle 0

Sequence: ACTGAC
- binding signal [1]: 0.782 ± 0.026 fold-change vs cycle 0
- binding signal [2]: 0.909 ± 0.0341 fold-change vs cycle 0
- binding signal [3]: 0.934 ± 0.016 fold-change vs cycle 0

Sequence: ACTACG
- binding signal [1]: 0.659 ± 0.026 fold-change vs cycle 0
- binding signal [2]: 0.728 ± 0.025 fold-change vs cycle 0
- binding signal [3]: 0.821 ± 0.0676 fold-change vs cycle 0

Sequence: AACATC
- binding signal [1]: 1.26 ± 0.068 fold-change vs cycle 0
- binding signal [2]: 1.37 ± 0.098 fold-change vs cycle 0
- binding signal [3]: 1.34 ± 0.101 fold-change vs cycle 0

Sequence: AACAAT
- binding signal [1]: 2.06 ± 0.132 fold-change vs cycle 0
- binding signal [2]: 1.95 ± 0.114 fold-change vs cycle 0
- binding signal [3]: 1.79 ± 0.145 fold-change vs cycle 0

Sequence: AAGCTG
- binding signal [1]: 0.608 ± 0.0202 fold-change vs cycle 0
- binding signal [2]: 0.708 ± 0.0215 fold-change vs cycle 0
- binding signal [3]: 0.801 ± 0.0274 fold-change vs cycle 0

Sequence: ATTATG
- binding signal [1]: 2.78 ± 0.17 fold-change vs cycle 0
- binding signal [2]: 1.94 ± 0.0249 fold-change vs cycle 0
- binding signal [3]: 1.74 ± 0.121 fold-change vs cycle 0

Sequence: AAGAGC
- binding signal [1]: 0.752 ± 0.0601 fold-change vs cycle 0
- binding signal [2]: 0.917 ± 0.0813 fold-change vs cycle 0
- binding signal [3]: 1.02 ± 0.0502 fold-change vs cycle 0

Sequence: ACCGAG
- binding signal [1]: 0.423 ± 0.0215 fold-change vs cycle 0
- binding signal [2]: 0.496 ± 0.0188 fold-change vs cycle 0
- binding signal [3]: 0.586 ± 0.0556 fold-change vs cycle 0

Sequence: ACTTGA
- binding signal [1]: 1.33 ± 0.0337 fold-change vs cycle 0
- binding signal [2]: 1.5 ± 0.0479 fold-change vs cycle 0
- binding signal [3]: 1.41 ± 0.0888 fold-change vs cycle 0

Sequence: CTATGA
- binding signal [1]: 1.49 ± 0.114 fold-change vs cycle 0
- binding signal [2]: 1.43 ± 0.0544 fold-change vs cycle 0
- binding signal [3]: 1.42 ± 0.104 fold-change vs cycle 0

Sequence: TGGAAA
- binding signal [1]: 1.28 ± 0.069 fold-change vs cycle 0
- binding signal [2]: 1.27 ± 0.0696 fold-change vs cycle 0
- binding signal [3]: 1.23 ± 0.0625 fold-change vs cycle 0

Sequence: ACCTGG
- binding signal [1]: 0.46 ± 0.021 fold-change vs cycle 0
- binding signal [2]: 0.537 ± 0.0102 fold-change vs cycle 0
- binding signal [3]: 0.635 ± 0.0393 fold-change vs cycle 0

Sequence: GCTCCA
- binding signal [1]: 0.305 ± 0.0228 fold-change vs cycle 0
- binding signal [2]: 0.37 ± 0.0101 fold-change vs cycle 0
- binding signal [3]: 0.505 ± 0.0396 fold-change vs cycle 0

Sequence: CATATG
- binding signal [1]: 1.44 ± 0.156 fold-change vs cycle 0
- binding signal [2]: 1.37 ± 0.112 fold-change vs cycle 0
- binding signal [3]: 1.32 ± 0.0777 fold-change vs cycle 0

Sequence: TCACCA
- binding signal [1]: 0.829 ± 0.0293 fold-change vs cycle 0
- binding signal [2]: 0.931 ± 0.0104 fold-change vs cycle 0
- binding signal [3]: 0.988 ± 0.0172 fold-change vs cycle 0

Sequence: ATAGGC
- binding signal [1]: 0.52 ± 0.0405 fold-change vs cycle 0
- binding signal [2]: 0.585 ± 0.0153 fold-change vs cycle 0
- binding signal [3]: 0.733 ± 0.0725 fold-change vs cycle 0

— publication PMC9838217, “Structure of SALL4 zinc finger domain reveals link between AT-rich DNA binding and Okihiro syndrome”
